Molecules are shown by their SMILES. Inconclusive results are not listed. Activity calls are given as the source filed them. Calls follow the shape of the dose curve; as a rule, active = well fitted curve in the direction sought with a large enough effect; inconclusive = small, poorly fitted or top-dose-only effect, or another doubt; inactive = no such curve, though single readings can be large or run the other way.

Chain of Polyunsaturated fatty acid lipoxygenase ALOX15 (Homo sapiens) (P16050 whole entry, looked up): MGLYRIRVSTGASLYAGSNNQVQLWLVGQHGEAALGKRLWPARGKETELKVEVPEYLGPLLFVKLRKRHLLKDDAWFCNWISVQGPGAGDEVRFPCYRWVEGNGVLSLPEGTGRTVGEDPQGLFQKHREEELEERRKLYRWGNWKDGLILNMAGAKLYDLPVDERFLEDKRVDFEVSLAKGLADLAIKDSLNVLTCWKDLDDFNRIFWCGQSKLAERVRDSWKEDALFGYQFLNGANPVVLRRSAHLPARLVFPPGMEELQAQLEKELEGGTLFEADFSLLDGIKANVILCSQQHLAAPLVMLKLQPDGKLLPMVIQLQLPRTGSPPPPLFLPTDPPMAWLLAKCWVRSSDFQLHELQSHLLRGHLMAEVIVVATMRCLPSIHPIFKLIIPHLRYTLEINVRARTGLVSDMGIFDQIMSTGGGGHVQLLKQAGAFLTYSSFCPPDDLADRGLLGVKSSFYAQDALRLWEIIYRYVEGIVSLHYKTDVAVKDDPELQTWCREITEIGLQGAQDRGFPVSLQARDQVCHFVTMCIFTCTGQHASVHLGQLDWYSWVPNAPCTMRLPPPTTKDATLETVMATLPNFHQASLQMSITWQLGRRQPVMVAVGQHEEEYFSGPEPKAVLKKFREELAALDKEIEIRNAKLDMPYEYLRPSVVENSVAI

This assay concerns the target Polyunsaturated fatty acid lipoxygenase ALOX15 (Homo sapiens) (UniProt P16050). In words: Counterscreen qHTS for inhibitors of human arachidonate 12S-lipoxygenase (ALOX12): ALOX15 Assay. The settings on record: purified ALOX15 enzyme activity; series mostly up to 110 µM. Put shortly: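 Xylenol orange–ferric complex formation, read as the 573 nm to 405 nm absorbance ratio, tracks product from 50 uM arachidonic acid turned over for 30 min at RT. Enzyme is 40 nM ALOX15, pH 7.5 HEPES buffer, compound-preincubated 15 min.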
For orientation: Counterscreens check selectivity or assay interference.
On to `CN1CCC(C(=O)N2Cc3ccccc3OC3(CCN(C(=O)N(C)C)CC3)C2)CC1`, for which the result was inactive.

For the compound `CCC(=O)N1Cc2ccccc2CC2(CCN(CCc3ccc(C)cc3)CC2)C1`, the call was inactive.

Consider `CCc1ccc(CN2CCCC23Cc2ccccc2CNC3=O)cc1` (stereo not drawn), for which the result was inactive.

As for `O=C(c1ccc(C(F)(F)F)cc1)N1CCC2(CC1)C(=NC1CCCCC1)NC(=O)N2c1cc(F)cc(F)c1`, the compound was called inactive.

As to `O=C1NCc2ccccc2CC12CCN(Cc1c[nH]c3ccccc13)CC2`, the result was inactive.

Take `CN1CC(=O)N(C2CCNC2)Cc2c(NCCc3cccc(F)c3)ncnc21` (stereo not drawn): the result was inactive.

For the compound `COc1ccc(-c2nc(C3CC3)nc3c2CN(C(=O)c2ccccc2OC)CC3)cc1`, the call was inactive.

In the case of `COc1cccc(N2C(=O)NC(=NC3CCCCC3)C23CCCN(C(=O)c2ccccc2)C3)c1` (stereo not drawn), the result was inactive.

Regarding `O=C1Nc2ccccc2CN(CC2CCCCC2)C12CCNCC2`, the call was inactive.

With `COc1ccccc1C(=O)N1CCc2nc(C3CC3)nc(-c3ccc(Cl)cc3)c2C1`, the compound was classed as inactive.

Regarding `COc1ccc(CN2CCC3(C2)C(=O)Nc2ccccc23)cc1` (stereo not drawn), the outcome was inactive.

Regarding `CN1CC(=O)N(c2cccc(F)c2)Cc2c(NC3CCNCC3)ncnc21`, the compound was classed as inactive.

Consider `O=C1Nc2ccccc2CN(C/C=C/c2ccccc2)C12CCNC2` (stereo not drawn), for which the result was inactive.

For the compound `CCN(c1ccc2c(c1)OCO2)C1CN(C(=O)OC(C)(C)C)C1`, the compound was classed as inactive.

Take `Nc1ccccc1CN1CCCC2(Cc3ccccc3CNC2=O)C1` (stereo not drawn): the compound was called inactive.

As for `Cc1ccc(-c2ccccc2CN)cc1Cl`, the outcome was inactive.

Take `O=C1NCc2ccccc2CC12CCN(Cc1ccc(O)cc1)CC2`: the call was inactive.

For the compound `O=[S+]([O-])(c1ccc(Br)cc1)c1nnn2c1nc(NCc1ccc(F)cc1)c1ccccc12`, the compound was called inactive.

Regarding `O=C1NCc2ccccc2CC12CCN(Cc1ccc([N+](=O)[O-])cc1)C2` (stereo not drawn), the outcome was inactive.

In the case of `O=C(c1ccc(Cl)cc1)N1CC2(CCCN(Cc3ccc(Cl)cc3)C2)Cc2ccccc21` (stereo not drawn), the call was inactive.

With `Cc1ccc(-c2cccc(C=O)c2)cc1Cl`, the outcome was inactive.

For the compound `CC1CCCN1c1ncnc2c1CN(C1CCCNCC1)C(=O)CN2C` (stereo not drawn), the call was inactive.

With `Cn1nc(C2CCNC2)c2c(C(=O)NCc3ccc(F)cc3)cc(C3CC3)nc21` (stereo not drawn), the result was inactive.

As to `CCCN1CCC2(CC1)Cc1ccccc1CN(C(=O)C(C)C)C2`, the call was inactive.

As for `O=C1Nc2ccccc2C12CCN(Cc1ccccc1)C2` (stereo not drawn), the call was inactive.

On to `c1cc2c(cc1OC1CN(CC3CCCCC3)C1)OCO2`, for which the compound was called inactive.

`O=Cc1ccccc1-c1ccc(O)cc1`: the call was inactive.

Regarding `CNCc1ccccc1C(F)(F)F`, the compound was classed as inactive.

Take `CN1CCC2(Cc3ccccc3CN(C(=O)CCN)C2)C1` (stereo not drawn): the call was inactive.

Take `c1ccc2c(CN3CC(Oc4ccc5c(c4)OCO5)C3)cccc2c1`: the outcome was inactive.

For the compound `Fc1ccc(OC2CN(Cc3ccc(C(F)(F)F)cc3)C2)cc1F`, the call was inactive.

Regarding `FC(F)(F)c1ccc(N2C3CCC2CN(Cc2cccs2)C3)cc1`, the compound was called inactive.

As to `NCC(C1CCCCC1)N1CCCC1` (stereo not drawn), the outcome was inactive.

Regarding `CC(=O)N1CCN(c2ccc(Cl)nn2)C(=O)C1`, the compound was called inactive.

On to `CC(C)c1nc2c(c(-c3ccc(Cl)cc3)n1)CCN(C(=O)c1ccc3c(c1)OCO3)CC2`, for which the call was inactive.

On to `CC(=O)NC1CC2(CCN(C(=O)Cc3c(C)noc3C)CC2)Oc2ccccc21` (stereo not drawn), for which the compound was classed as inactive.

In the case of `COc1ccccc1C(=O)N1CCC(N2Cc3ccccc3C2=O)CC1`, the result was inactive.

As to `Cc1cc(Cl)ccc1-c1ccccc1CN`, the result was inactive.

Values taken from PubChem BioAssay AID1671192 (National Center for Advancing Translational Sciences (NCATS), 2021).
